Test results: PubChem BioAssay AID1159580 (chemical genetic matrix, 2015)
The whole screen tested about 5,500 compounds, of which about 2,000 (36%) were called active. Inconclusive results (about 18%) are left out. Rule as the data show it: active = normalized growth mostly below about 0.91 (no sharp cut-off); inconclusive = no clear call, values can overlap the other calls; inactive = mostly above about 0.92. This is one part of the list.

Test: chemical genetic growth profiling, strain panel (AID 1159580);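 also: tested at 20 µM; growth read once vehicle control cultures reached saturation at 30 °C; 1 = growth at the plate median or of vehicle wells; lower values mean less growth of the strain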
Conditions: growth OD

Measured: normalized growth

O=C(O)C1=C[C@@H](O)[C@@H](O)[C@H](O)C1
inactive: S. cerevisiae deletion strains, locus YJR043C, strain POL32, hits give low values 1.02 | S. cerevisiae deletion strains, locus YJR066W, strain TOR1, hits give low values 0.928 | S. cerevisiae deletion strains, locus YJR075W, strain HOC1, hits give low values 1.01 | S. cerevisiae deletion strains, locus YKL009W, strain mrt4, hits give low values 1 | S. cerevisiae deletion strains, locus YKL068W, hits give low values 1 | S. cerevisiae deletion strains, locus YKL085W, strain MDH1 (second series), hits give low values 1.01 | S. cerevisiae deletion strains, locus YKL085W, strain MDH1, hits give low values 1.01 | S. cerevisiae deletion strains, locus YKL160W, strain elf1, hits give low values 0.987 | S. cerevisiae deletion strains, locus YKR001C, strain vps1, hits give low values 1.07 | S. cerevisiae deletion strains, locus YKR026C, strain gcn3, hits give low values 0.999 | S. cerevisiae deletion strains, locus YKR091W, strain srl3, hits give low values 0.969 | S. cerevisiae deletion strains, locus YLL001W, strain dnm1, hits give low values 0.995 | S. cerevisiae deletion strains, locus YLL026W, hits give low values 0.975 | S. cerevisiae deletion strains, locus YLL041C, strain sdh2, hits give low values 0.978 | S. cerevisiae deletion strains, locus YLR027C, strain aat2, hits give low values 0.996 | S. cerevisiae deletion strains, locus YLR039C, strain RIC1, hits give low values 1.1 | S. cerevisiae deletion strains, locus YLR058C, strain SHM2, hits give low values 1.01 | S. cerevisiae deletion strains, locus YLR102C, strain apc9, hits give low values 1.01 | S. cerevisiae deletion strains, locus YLR113W, strain HOG1, hits give low values 1.01 | S. cerevisiae deletion strains, locus YLR221C, strain rsa3, hits give low values 0.982 | S. cerevisiae deletion strains, locus YLR258W, strain gsy2, hits give low values 0.974 | S. cerevisiae deletion strains, locus YLR262C, strain YPT6 (second series), hits give low values 0.952 | S. cerevisiae deletion strains, locus YLR262C, strain YPT6, hits give low values 1.13 | S. cerevisiae deletion strains, locus YLR268W, strain sec22, hits give low values 1.05 | S. cerevisiae deletion strains, locus YLR320W, strain mms22, hits give low values 0.985 | S. cerevisiae deletion strains, locus YLR330W, strain CHS5, hits give low values 1.01 | S. cerevisiae deletion strains, locus YLR342W, strain FKS1 (second series), hits give low values 1.05 | S. cerevisiae deletion strains, locus YLR342W, strain FKS1, hits give low values 0.985 | S. cerevisiae deletion strains, locus YLR357W, strain rsc2, hits give low values 0.973 | S. cerevisiae deletion strains, locus YLR370C, strain arc18, hits give low values 0.994 | S. cerevisiae deletion strains, locus YLR371W, strain rom2, hits give low values 1.02 | S. cerevisiae deletion strains, locus YLR384C, strain iki3, hits give low values 0.979 | S. cerevisiae deletion strains, locus YLR418C, strain cdc73, hits give low values 0.986 | S. cerevisiae deletion strains, locus YML016C, strain PPZ1, hits give low values 1.02 | S. cerevisiae deletion strains, locus YML032C, strain rad52, hits give low values 0.993 | S. cerevisiae deletion strains, locus YML120C, strain ndi1, hits give low values 0.982 | S. cerevisiae deletion strains, locus YML124C, strain tub3, hits give low values 1 | S. cerevisiae deletion strains, locus YMR058W, strain fet3, hits give low values 0.973 | S. cerevisiae deletion strains, locus YMR078C, strain ctf18, hits give low values 1.01 | S. cerevisiae deletion strains, locus YMR125W, strain sto1, hits give low values 0.968 | S. cerevisiae deletion strains, locus YMR129W, hits give low values 0.986 | S. cerevisiae deletion strains, locus YMR205C, strain PFK2, hits give low values 0.984 | S. cerevisiae deletion strains, locus YMR223W, strain ubp8, hits give low values 0.987 | S. cerevisiae deletion strains, locus YMR231W, strain pep5, hits give low values 0.967 | S. cerevisiae deletion strains, locus YMR263W, strain SAP30, hits give low values 1.02 | S. cerevisiae deletion strains, locus YMR307W, strain GAS1, hits give low values 1.04 | S. cerevisiae deletion strains, locus YNL067W, strain RPL9B, hits give low values 1.01 | S. cerevisiae deletion strains, locus YNL071W, strain lat1, hits give low values 0.982 | S. cerevisiae deletion strains, locus YNL183C, strain NPR1, hits give low values 0.962 | S. cerevisiae deletion strains, locus YNL209W, strain ssb2, hits give low values 0.983 | S. cerevisiae deletion strains, locus YNL233W, strain BNI4, hits give low values 1.03 | S. cerevisiae deletion strains, locus YNL248C, strain rpa49, hits give low values 0.965 | S. cerevisiae deletion strains, locus YNL250W, strain rad50, hits give low values 1.03 | S. cerevisiae deletion strains, locus YNL271C, strain bni1, hits give low values 1.01 | S. cerevisiae deletion strains, locus YNL298W, strain CLA4, hits give low values 1.01 | S. cerevisiae deletion strains, locus YNL307C, strain MCK1, hits give low values 1.02 | S. cerevisiae deletion strains, locus YNL322C, strain KRE1 (second series), hits give low values 0.986 | S. cerevisiae deletion strains, locus YNR049C, strain mso1, hits give low values 0.989 | S. cerevisiae deletion strains, locus YNR052C, strain pop2, hits give low values 1.01 | S. cerevisiae deletion strains, locus YOL012C, strain htz1 0.985 | S. cerevisiae deletion strains, locus YOL147C, strain pex11, hits give low values 0.993 | S. cerevisiae deletion strains, locus YOR001W, strain rrp6, hits give low values 0.993 | S. cerevisiae deletion strains, locus YOR061W, strain CKA2, hits give low values 1.01 | S. cerevisiae deletion strains, locus YOR069W, strain VPS5, hits give low values 1.01 | S. cerevisiae deletion strains, locus YOR070C, strain gyp1, hits give low values 0.996 | S. cerevisiae deletion strains, locus YOR080W, strain dia2, hits give low values 0.99 | S. cerevisiae deletion strains, locus YOR083W, strain WHI5, hits give low values 0.982 | S. cerevisiae deletion strains, locus YOR106W, strain vam3, hits give low values 0.972 | S. cerevisiae deletion strains, locus YOR136W, strain idh2, hits give low values 1.01 | S. cerevisiae deletion strains, locus YOR144C, strain elg1, hits give low values 1 | S. cerevisiae deletion strains, locus YOR184W, strain ser1, hits give low values 1.02 | S. cerevisiae deletion strains, locus YOR231W, strain MKK1, hits give low values 0.981 | S. cerevisiae deletion strains, locus YOR265W, strain rbl2, hits give low values 0.977 | S. cerevisiae deletion strains, locus YOR270C, strain vph1, hits give low values 0.969 | S. cerevisiae deletion strains, locus YOR290C, strain snf2, hits give low values 0.988 | S. cerevisiae deletion strains, locus YOR316C, strain cot1, hits give low values 0.996 | S. cerevisiae deletion strains, locus YPL051W, strain arl3, hits give low values 0.977 | S. cerevisiae deletion strains, locus YPL078C, strain atp4, hits give low values 0.987 | S. cerevisiae deletion strains, locus YPL106C, strain sse1, hits give low values 0.973 | S. cerevisiae deletion strains, locus YPL240C, strain hsp82, hits give low values 0.989 | S. cerevisiae deletion strains, locus YPL241C, strain CIN2, hits give low values 1.01 | S. cerevisiae deletion strains, locus YPL256C, strain CLN2, hits give low values 0.978 | S. cerevisiae deletion strains, locus YPR119W, strain clb2, hits give low values 1 | S. cerevisiae deletion strains, locus YPR141C, strain kar3, hits give low values 1 | S. cerevisiae deletion strains, locus YPR163C, strain tif3, hits give low values 0.995 | S. cerevisiae deletion strains, locus YPR167C, strain met16, hits give low values 0.999 | S. cerevisiae deletion strains, strain wtn01, hits give low values 1.05 | S. cerevisiae strains, strain wild type, hits give low values 1.02
